{"source": "PubChem BioAssay AID686934", "about": "(National Center for Advancing Translational Sciences (NCATS), 2013)", "note": "Records with an inconclusive call do not appear. The source made the active and inactive calls. The call rests on the fitted dose curve; in most records, active means well fitted curve in the direction sought with a large enough effect; inconclusive means small, poorly fitted or top-dose-only effect, or another doubt; inactive means no such curve, though single readings can be large or run the other way.", "data": [{"assay": "qHTS screen for small molecules that inhibit ELG1-dependent DNA repair: SAR in Cell-Based Luciferin Counter Assay", "conditions": "cell-based luciferase counter-screen, luminescence; series mostly up to 45.7 µM", "from_the_text": "Cancer cells divide rapidly compared to normal cells in the body. During cell division, cancer cells need to duplicate their genome by DNA replication. The failure of genome duplication leads to cancer cells' death. Therefore, inhibitors of DNA replication could specifically kill cancer cells. Based on this concept, many chemotherapeutic agents were developed and have been used to treat cancer patients. However, there are a limited number of agents available in the clinical setting, and some of those that do exist have low efficacy and severe side effects. Therefore, if we can find the compounds that effectively block DNA replication either by directly damaging DNA or by inhibiting other cellular mechanisms, the options for cancer treatment will be broadened. With this in mind, we developed a quantitative high-throughput ELG1-luciferase reporter gene assay. Small molecules that specifically block ELG1 function in response to DNA damage can be identified by monitoring the suppression of luciferase activity. Since ELG1 defines a pathway for repairing DNA damage, agents blocking ELG1 function can be used to sensitize cancer cells to chemotherapeutic agents whose mechanism of action involves the induction of DNA damage. This assays is a counterscreen, that is more specifically, a cell-based luciferase assay following treatment with putative ELG1 antagonists to eliminate luciferase enhancers/inhibitors NIH Molecular Libraries Probe Production Network [MLPCN] NIH Chemical Genomics Center [NCGC] MLPCN Grant: R03 MH092164 Assay Provider: Kyungjae Myung, NHGRI, NIH\n3 uL of substrate reagent will be pipetted into each well in 1536-well white, solid-bottom plates using a FRD dispenser, followed by addition of 23 nL of DMSO or compounds by pintool. After compound addition, 1 µL of luciferase will be added into the wells. The plates will be read in a ViewLux CCD-based plate reader.", "values": [{"smiles": "O=C(CCl)c1ccc(O)c(O)c1", "outcome": "inactive"}, {"smiles": "CCCCCC1C(=O)O[C@H](C)[C@@H](NC(=O)c2cccc(NC=O)c2O)C(=O)OC(C)C1OC(=O)CC(C)C", "note": "(stereo partly specified)", "outcome": "inactive"}, {"smiles": "CCCC(=O)O[C@@H]1[C@@H](C)[C@@]2(O)[C@@H](C=C(CO)C[C@]3(O)C(=O)C(C)=C[C@@H]23)[C@@H]2C(C)(C)[C@]12OC(=O)CCC", "outcome": "inactive"}, {"smiles": "CCCSc1ccc2nc(NC(=O)OC)[nH]c2c1", "outcome": "inactive"}, {"smiles": "CC(=O)OCC1=C[C@H]2[C@@H]3C(C)(C)[C@]3(OC(=O)Cc3ccccc3)C[C@@H](C)[C@]2(O)[C@@H]2C=C(C)C(=O)[C@@]2(O)C1", "outcome": "inactive"}, {"smiles": "CN[C@@H]1C[C@@]2(C)O[C@@H]([C@@H]1OC)n1c3ccccc3c3c4c(c5c6ccccc6n2c5c31)C(=O)NC4", "outcome": "inactive"}]}]}
